From PubChem
Hits are enriched below; roughly 3.8% of the tested compounds scored in any of these assays.
HSF1 inh = HSF1 inhibition | NIH3T3-HGL HSE-luciferase, MG132-induced, luminescence 8 h; hits give low values | activity change, negative = inhibition, % at 7.5 µM (by protocol) | 300,000 tested, 0.77% active;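 active = more than half of replicate wells show activity change below -50%, luminescence cut by over half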;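 note: luciferase reports HSF-1 transcriptional activity via heat shock element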
pCIP destab = compounds decreasing mouse p/CIP protein stability; Q05BA5; F442A p/CIP-EGFP cells, EGFP fluorescence, 16 h; decrease of EGFP signal, % at 10 µM; 290,000 tested, 0.01% active;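 active = EGFP signal decrease of at least 30% at 10 µM or well 3 SD below plate mean, unless failing retest; inactive = the rest, including hits failing retest or dose response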
Hsp70 activator = Hsp70 transcriptional activation, primary screen; HeLa Hsp70 promoter luciferase reporter, luminescence; scaled: vehicle 0, proteasome-inhibitor control 100%; activation, % at 10 µM; 200,000 tested, 0.04% active; AID 1203;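 active = activation above the mean across all tested compounds plus 3 SD, cutoff set per campaign, cut at about 5.5% in these data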
NALP1 yeast inh = NALP1 inhibition | S. cerevisiae NALP1/ASC/caspase-1 growth, X-gal OD620, 72 h | inhibition, % at 10 µM | 280,000 tested, 0.61% active | AID 2071; in the data active = inhibition mostly above about 24%, no sharp cut-off; inactive = mostly below about 32%
HSP90 refold inh = blocks HSP90-mediated luciferase refolding in reticulocyte lysate | inhibition, % at 5.6 µM | AID 1789 | Rabbit reticulocyte lysate, luciferase refolding luminescence, 3 h | 290,000 tested, 0.91% active;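 active = inhibition above the screen-wide mean plus 3 SD, computed separately per campaign, cut at about 16% in these data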;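 note: inhibitors lower the luminescence because luciferase stays unfolded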
HSF-1 act = increases HSF-1 driven luciferase reporter signal; AID 504408; NIH3T3-HGL HSF-1 luciferase reporter, MG132, 8 h; 100% = twice DMSO control signal; 300,000 tested, 1.7% active; activation, % at 9 µM;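 active = mean replicate activation of at least 50% with a set share of replicates each reaching 50%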
A number is an active result; . = inactive; ? = inconclusive; / = not tested or not shown.

SMILES | HSF1 inh | pCIP destab | Hsp70 activator | NALP1 yeast inh | HSP90 refold inh | HSF-1 act
CCCCc1ccc(-c2ccc(Br)cc2)nc1 | . | . | . | . | . | 58
COc1ccccc1-n1ccnc(SCC(=O)NCc2ccccc2)c1=O | -55 | / | / | / | / | .
O=C1C=CCC(/C=C/c2ccccc2)O1 (configuration not stated) | . | . | . | 47 | . | .
CCOC(=O)C(C(=O)OCC)C(Nc1ccc(Br)cc1)c1ccccc1 (configuration not stated) | . | . | . | . | . | 301
CCn1ccc(C(=O)Nc2ccc(N(C)C(C)=O)cc2)n1 | . | . | . | . | . | .
Cc1ccc(S(=O)(=O)N2CCCC2CNC(=O)C(=O)Nc2ccc(F)cc2)cc1 (configuration not stated) | . | / | / | / | / | .
O=C(CSc1nnc(-c2ccccc2)c(-c2ccccc2)n1)N1CCc2ccccc21 | . | . | . | . | . | 130
CC(C)NC(=O)c1ccccc1NC(=O)CS(=O)(=O)Cc1ccccc1 | . | . | . | 35.7 | . | .
COC(=O)Cc1ccc(NC(=O)c2ccc(NC(=O)c3ccco3)cc2)cc1 | . | . | . | . | . | .
CCOc1ccc(/C=C/[N+](=O)[O-])c2ccccc12 | . | . | . | . | . | 75.6
CN(Cc1ccc2nonc2c1)Cc1nc(CC2CC2)no1 | . | . | . | . | . | .
CCOC(=O)c1ccc(NC(=S)N(CCCN(CC)CC)Cc2ccco2)cc1 | . | . | . | . | . | .
CCCCn1c(SCc2nc3ccccc3s2)nc2cc(S(N)(=O)=O)ccc21 | . | . | . | . | . | 75
Cc1noc(C)c1COc1ccc(C(=O)OCC(=O)Nc2c(C)n(C)n(-c3ccccc3)c2=O)cc1 | -55.7 | . | . | . | . | .
COc1ccc(-c2cc(CCCC(=O)NCCc3ccccc3)no2)cc1 | . | . | / | / | . | .
CCCCN1C(=O)C2Cc3c([nH]c4ccccc34)CN2C1=S (configuration not stated) | . | . | . | . | . | ?
Cc1cccc(C)c1NC(=O)NC1(C(=O)N2CCOCC2)CCCCC1 | . | . | . | . | . | .
COc1ccc2cc3cc(C(=O)NCCN4CCc5ccccc5C4)oc3nc2c1 | . | . | . | . | . | .
CCn1c(COc2ccccc2C)nnc1SCC(=O)OC | . | . | . | 22.3 | . | .
CCOc1ccc(N2C(=O)CC(N)C2=O)cc1 (configuration not stated) | / | . | . | 94 | . | /
Cc1ccccc1-n1nc(CSc2nc3ccccc3[nH]2)c(-c2ccccc2)c1N | . | . | . | . | . | 60.1
CCOC(=O)C1CCN(c2c(NCc3ccc(C(=O)NC4CCCC4)cc3)c(=O)c2=O)CC1 | . | . | . | . | . | .
CCN(CC)C(=O)Cc1c(O)c2ccccc2[nH]c1=O | . | . | / | . | . | .
NC(=O)c1ccc(C(F)(F)F)n(Cc2cccc(Cl)c2)c1=O | . | . | . | . | . | 64.4
O=C1CCc2cc(NS(=O)(=O)c3ccc(F)cc3)cc3c2N1CC3 | . | / | / | / | / | .
SMILES | HSF1 inh | pCIP destab | Hsp70 activator | NALP1 yeast inh | HSP90 refold inh | HSF-1 act
Cc1cc(C)n(Cc2ccc(C(=O)O)cc2)n1 | / | . | . | . | . | /
O=C1c2cccc3cc([N+](=O)[O-])cc(c23)C(=O)N1CCN1CCCC1 | . | . | / | . | . | 61.2
Cc1ccc(OCc2ccc(C(=O)N3CCCC3)o2)cc1C | . | . | / | . | . | 61
CCOc1ccccc1NC(=O)C(=O)CC(=O)c1ccc(OC)cc1 | . | . | / | . | . | .
COc1ccc(NS(=O)(=O)c2cccc(C(=O)NCc3cccnc3)c2)cc1 | . | / | / | / | / | .
CNC(=O)c1cc2cc(Br)ccc2s1 | . | . | . | . | . | .
Cc1nc2cc(Cl)c(Cl)cc2n1-c1ccccn1 | . | / | / | / | / | .
CCOC(=O)CC(NS(=O)(=O)Cc1ccccc1)c1ccc(C)cc1 (configuration not stated) | . | . | . | . | . | .
Cc1cc(C(F)(F)F)c(C#N)c(SCC(=O)Nc2nc3ccccc3s2)n1 | -73.2 | . | . | . | 29.9 | .
CN(C)S(=O)(=O)c1ccc(Cl)c(C(=O)NC2=NCCS2)c1 | . | . | / | . | . | .
Oc1ccc(O)c(/C(=N/Nc2ccccc2)c2ccccc2)c1 | . | . | / | 42 | . | .
CCc1nonc1NC(=O)c1oc2c(C)c(C)ccc2c1C | . | . | / | . | . | .
O=C(Nc1ccccn1)c1ccc2ccccc2n1 | . | . | . | . | . | 74.3
CC(Sc1nnc2ccccn12)C(=O)Nc1ccc(Cl)cn1 (configuration not stated) | . | . | . | . | . | .
CCOC(=O)CSc1cc(-c2ccccc2)nc2ncnn12 | . | . | / | / | . | 75
CCOC(CCNC(=O)c1cc(-c2cccs2)nc2ccccc12)OCC | . | . | / | . | . | .
O=C(NCC1COc2ccccc2O1)c1ccc(NC(=O)C(c2ccccc2)c2ccccc2)cc1 (configuration not stated) | . | . | . | . | . | .
CN1CCN(CC#CCn2c3ccccc3c3ccccc32)CC1 | . | . | . | . | . | .
NC(=NCCc1ccccc1)c1cccc([N+](=O)[O-])c1 | . | . | / | . | . | .
CCOCCCNC(=O)c1ccc(OC)cc1 | . | . | . | 28 | . | .
O=C1C=CC(=O)N1N(c1ccccc1)c1ccccc1 | . | . | . | 105.3 | . | 69.1
COc1ccc(C(=O)CN2C(=O)c3ccccc3S2(=O)=O)cc1Br | . | . | / | . | . | .
CC1(C)CC(=O)C2=C(C1)Nc1cc3c(cc1C2c1ccc2c(c1)OCO2)OCO3 (configuration not stated) | . | . | . | . | . | 62
COc1cc(NC(C)CCCN)c2ncccc2c1 (configuration not stated) | . | / | / | / | / | .
CCC(Sc1nc2ncccc2[nH]1)C(=O)NCCc1ccccc1 (configuration not stated) | . | . | / | . | . | .
CCCc1cc(=O)[nH]c(SCCOc2ccc(OCC)cc2)n1 | . | . | . | 44 | . | .
Cn1c(NCc2ccc(Cl)cc2)nc2ccccc21 | . | . | . | . | . | 54
CCCc1cc(N2CCOCC2)n2ncc(-c3ccccc3)c2n1 | . | . | / | . | 17 | .
COC(=O)C(C)N(c1ccc(C)cc1)S(=O)(=O)c1c(C)[nH]c(=O)[nH]c1=O (configuration not stated) | . | . | . | . | . | .
